Sampled rows, rich in hits. Any-hit rate of the full collection: about 27%.
CYP2C9 activ: activators of human CYP2C9. P11712. recombinant CYP2C9, luciferin-H conversion, luminescence; stronger effect = higher value; factor 1 = untreated enzyme, 0 = blocked. activation factor at 5 µM. 1.4% of 96,000 active. AID 1024;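 active = activation factor of 2 or more for CYP2C9 at a 5 µM dose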;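 note: 0 = sulfaphenazole-blocked wells and 1 = vehicle-only wells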
Target sequence (P11712 whole entry, looked up): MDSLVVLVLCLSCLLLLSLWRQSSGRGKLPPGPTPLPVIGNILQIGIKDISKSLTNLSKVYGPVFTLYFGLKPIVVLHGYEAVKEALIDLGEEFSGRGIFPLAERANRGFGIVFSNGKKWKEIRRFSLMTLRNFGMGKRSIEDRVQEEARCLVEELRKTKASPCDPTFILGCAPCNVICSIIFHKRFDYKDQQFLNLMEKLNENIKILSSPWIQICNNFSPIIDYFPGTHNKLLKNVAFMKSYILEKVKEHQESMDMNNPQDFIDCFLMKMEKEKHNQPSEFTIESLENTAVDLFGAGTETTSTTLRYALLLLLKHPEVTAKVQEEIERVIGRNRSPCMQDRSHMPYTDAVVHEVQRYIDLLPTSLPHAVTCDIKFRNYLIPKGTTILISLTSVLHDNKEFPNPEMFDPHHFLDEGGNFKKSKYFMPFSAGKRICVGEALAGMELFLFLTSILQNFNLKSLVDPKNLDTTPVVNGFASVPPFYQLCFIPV
CYP2C19 activ: cytochrome P450 2C19 (human) activation; P33261; recombinant CYP2C19, luciferin-H EGE luminescence; stronger effect = higher value; 0 = fully inhibited enzyme, 1 = untreated enzyme; activation factor at 5 µM; 96,000 tested, under 10 active;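 active = activation factor of at least 2 at 5 µM in the primary screen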;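 note: 0 = wells with 2.5 mM tranylcypromine and 1 = vehicle-only wells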
CYP2C19 inhib: inhibitors of human CYP2C19 | P33261 | CYP2C19 Supersomes, luciferin-H EGE luminescence, 30 min | inhibition, % at 5 µM | 21% of 96,000 active | AID 778;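 active = CYP2C19 inhibition above a set limit at 5 µM in the primary screen, cut at about 50% in these data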;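 note: plate controls were negative control wells for no effect and 2.5 mM tranylcypromine positive control for full effect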
Cav3 T inh: inhibitors of human Cav3.2 T-type calcium channel; O95180; Cav3.2-expressing cells, Fluo-4 calcium fluorescence FDSS; stronger effect = lower value; B-score at 10 µM; 4% of 100,000 active; AID 449739;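 active = single-dose well whose peak fluorescence ratio is a statistical outlier from its plate by either plate-standardised score or position-corrected B-score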
CYP2C9 inh: blocks human cytochrome P450 2C9. P11712. CYP2C9 Supersomes, luciferin-H conversion, luminescence. inhibition, % at 5 µM. 20% of 96,000 active;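 active = blocking of liver enzyme CYP2C9 beyond about 50% at 5 µM, limit read from the data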
An asterisk follows results filed as active.

For O=C(NCc1ccc(OC(F)(F)F)cc1)C1CC(c2cccc(F)c2)=NO1 (centres undefined) the results were Cav3 T inh -3.15*.
Screening C=CCc1ccc(OCC(O)CN2CCC(Cc3ccccc3)CC2)c(OC)c1 (centres undefined) returned CYP2C9 activ 1.1, CYP2C19 activ 0.5, CYP2C19 inhib 54.6*, Cav3 T inh -4.03* and CYP2C9 inh -6.8.
`CC1CC2(CCCCC2)Nc2c1ccc1ccccc21` (centres undefined) gave Cav3 T inh -0.884.
For C=CCN(CC(=O)Nc1c(C)cccc1CC)C(=O)SCCC the results were CYP2C9 activ 0.9, CYP2C19 activ 0.4, CYP2C19 inhib 64.6*, Cav3 T inh -2.55 and CYP2C9 inh 12.3.
CCOC(=O)C(Cc1ccc(NC(=O)/C(=C/c2ccc(OC(C)=O)cc2)NC(C)=O)cc1)N1C(=O)c2ccccc2C1=O (centres undefined) was read as CYP2C9 activ 0.4, CYP2C19 activ 0.7, CYP2C19 inhib 26.7, Cav3 T inh -0.0475 and CYP2C9 inh 59.7*.
For CCOc1ccc(NS(=O)(=O)c2ccc(SC)cc2)cc1 the results were Cav3 T inh -5.87*.
Screening Cc1cc(NC(=O)c2ccc(S(=O)(=O)Nc3ccccc3)cc2)no1 returned CYP2C9 activ 0.5, CYP2C19 activ 0.8, CYP2C19 inhib 21.4, Cav3 T inh -0.207 and CYP2C9 inh 52.0*.
For CCOC(=O)C1=C(C)NC(=O)NC1/C(C)=C/c1ccccc1 (centres undefined) the results were CYP2C9 activ 0.3, CYP2C19 activ 0.2, CYP2C19 inhib 77.9*, Cav3 T inh -0.00827 and CYP2C9 inh 68.9*.
For CN1CCN(S(=O)(=O)c2ccc(N(C)Cc3cccs3)nc2)CC1 the results were CYP2C9 activ 1.4, CYP2C19 activ 1, CYP2C19 inhib 4.1, Cav3 T inh -0.378 and CYP2C9 inh -39.5.
For COC(=O)c1cccc(NC(=O)c2nn(C)c(=O)c3ccccc23)c1 the results were CYP2C9 activ 0.5, CYP2C19 activ 0.7, CYP2C19 inhib 28.2, Cav3 T inh 0.0161 and CYP2C9 inh 54.6*.
For COc1cc(C2C=C(C34CC5CC(CC(C5)C3)C4)NC(=S)N2)cc(OC)c1OC (centres undefined) the results were CYP2C9 activ 0.5, CYP2C19 activ 0.5, CYP2C19 inhib 49.3, Cav3 T inh -0.309 and CYP2C9 inh 53.5*.
Cn1c(=O)oc2cc(S(=O)(=O)N3CCCC(C(=O)NCCN4CCOCC4)C3)ccc21 (centres undefined) was read as CYP2C9 activ 1, CYP2C19 activ 1.1, CYP2C19 inhib -5.3 and CYP2C9 inh 3.0.
`O=C(CN(CCc1ccccc1)C(=O)Cn1nnc(-c2cccs2)n1)NCc1ccco1` gave CYP2C9 activ 0.2, CYP2C19 activ 0.4, CYP2C19 inhib 56.1*, Cav3 T inh -0.507 and CYP2C9 inh 81.0*.
Cc1nn(C(=O)N2CCOCC2)c(C)c1CN1C(=O)c2ccccc2C1=O was read as Cav3 T inh 0.634.
For Cc1ccnc(NS(=O)(=O)c2ccc(NS(=O)(=O)c3cccs3)cc2)n1 the results were Cav3 T inh 0.426.
Screening CCn1c(SCC(=O)Nc2nc(C)cs2)nnc1-c1ccoc1C returned CYP2C9 activ 0.7, CYP2C19 activ 0.2, CYP2C19 inhib 75.3*, Cav3 T inh 0.0339 and CYP2C9 inh 31.0.
`N#Cc1c(-c2ccccc2)ccn(Cc2ccc(Cl)cc2)c1=O` gave CYP2C9 activ 0.5, CYP2C19 activ 0.6, CYP2C19 inhib 36.0, Cav3 T inh -0.655 and CYP2C9 inh 54.5*.
For CCCS(=O)(=O)N1CCC(C(=O)N2CCOCC2)CC1 the results were CYP2C9 activ 0.9, CYP2C19 activ 0.9, CYP2C19 inhib 6.9, Cav3 T inh 0.0385 and CYP2C9 inh 6.8.
For Nn1c(SCc2cn3ccsc3n2)nnc1-c1ccncc1 the results were CYP2C9 activ 0.9, CYP2C19 activ 0.4, CYP2C19 inhib 64.9*, Cav3 T inh 0.32 and CYP2C9 inh 8.2.
Screening COc1ccc(OC)c(C2=NOC(C(=O)N3CCCc4ccccc43)C2)c1 (centres undefined) returned CYP2C9 activ 2.4*, CYP2C19 activ 0.6, CYP2C19 inhib 40.8, Cav3 T inh -0.704 and CYP2C9 inh -139.5.
O=C(NC1CCCCC1)c1ccccc1NC(=O)C1CC(=O)N(c2ccc(Cl)cc2)C1 (centres undefined) was read as Cav3 T inh -0.561.
`O=C(c1cccc(C(F)(F)F)c1)N1CCN(c2cc(=O)[nH]nc2-c2ccccc2)CC1` gave CYP2C9 activ 0.9, CYP2C19 activ 1.1, CYP2C19 inhib -7.1, Cav3 T inh 1.8 and CYP2C9 inh 11.0.
`COc1ccc(-n2c(C)cc(C(=O)NC3CCCCC3)c2C)cc1` gave CYP2C9 activ 0.9, CYP2C19 activ 1, CYP2C19 inhib 0.0, Cav3 T inh -0.383 and CYP2C9 inh 10.9.
Screening O=C(NCc1ccccn1)C1CCN(S(=O)(=O)N2CCCC2)CC1 returned CYP2C9 activ 1, CYP2C19 activ 1.1, CYP2C19 inhib -6.3, Cav3 T inh -0.861 and CYP2C9 inh -0.9.
For CSCCOC(=O)c1[nH]c2c(c1C)C(=O)CC(c1ccco1)C2 (centres undefined) the results were CYP2C9 activ 0.5, CYP2C19 activ 0.9, CYP2C19 inhib 5.1, Cav3 T inh -2.73 and CYP2C9 inh 52.4*.
`COc1ccc(NC(=O)COC(=O)c2cnccn2)cc1Cl` gave CYP2C9 activ 1.1, CYP2C19 activ 1.1, CYP2C19 inhib -6.5, Cav3 T inh -0.013 and CYP2C9 inh -9.9.
For Nc1ccc(SC(F)(F)F)cc1C(=O)c1ccccc1 the results were CYP2C9 activ 0.7, CYP2C19 activ 0.7, CYP2C19 inhib 31.7 and CYP2C9 inh 32.6.
`CCC1(C)Cc2ccccc2-c2nc(NCCO)n(-c3ccc(C)cc3)c(=O)c21` (centres undefined) gave CYP2C9 activ 0.6, CYP2C19 activ 0.3, CYP2C19 inhib 67.0*, Cav3 T inh -3.31 and CYP2C9 inh 43.7.
Screening Cc1noc(C)c1CSc1cc(C)c2ccccc2n1 returned CYP2C9 activ 0.5, CYP2C19 activ 0.1, CYP2C19 inhib 85.6*, Cav3 T inh -0.764 and CYP2C9 inh 54.6*.
`CCCn1c(=O)[nH]c(=O)c2c1nc(-c1ccccc1)n2CCN1CCOCC1` gave CYP2C9 activ 1.1, CYP2C19 activ 1.2, CYP2C19 inhib -17.1, Cav3 T inh 0.642 and CYP2C9 inh -10.6.
For CN=C1SC(CC(=O)Nc2ccccc2F)C(=O)N1C (centres undefined) the results were CYP2C9 activ 1.3, CYP2C19 activ 1, CYP2C19 inhib -4.8, Cav3 T inh 1.17 and CYP2C9 inh -28.4.
O=S(=O)(Nc1ccc(-c2cn3ccsc3n2)cc1)c1ccc2c(c1)OCCO2 was read as CYP2C9 activ 0.1, CYP2C19 activ 0.2, CYP2C19 inhib 76.4*, Cav3 T inh -0.779 and CYP2C9 inh 91.3*.
Screening CCOc1cc(CNc2ccc(N(C)C)cc2)cc(Br)c1OCC(=O)NC(C)(C)C returned CYP2C9 activ 0, CYP2C19 activ 0, CYP2C19 inhib 96.0*, Cav3 T inh -0.766 and CYP2C9 inh 95.8*.
`COC(=O)c1[nH]c2c(c1C)C(=O)CC(c1cccs1)C2` (centres undefined) gave CYP2C9 activ 0.6, CYP2C19 activ 0.6, CYP2C19 inhib 44.2, Cav3 T inh -1.35 and CYP2C9 inh 37.7.
For Cc1ccc(C)c(NC2=C(Cl)C(=O)OC2OC(=O)c2ccco2)c1 (centres undefined) the results were CYP2C9 activ 0.4, CYP2C19 activ 0.2, CYP2C19 inhib 76.1*, Cav3 T inh -0.446 and CYP2C9 inh 57.6*.
Cc1cc(=O)n2c3c(sc2n1)C(=O)N(Cc1ccccc1)C3=O was read as CYP2C9 activ 1, CYP2C19 activ 1, CYP2C19 inhib -0.6, Cav3 T inh 0.466 and CYP2C9 inh -1.3.

Screening data deposited in PubChem by several laboratories.
